# The whole screen tested about 2,200 compounds, of which about 480 (22%) were called active. The list is a sample of the results. Measured potencies and affinities stand elsewhere. A number with no mark means an inactive call. The rule behind the calls is not given here.
# Test: S. Typhimurium GFP fluorescence modified counterscreen for PhoP regulon inhibitor project dose response (AID 1981);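 note: 0% = induced DMSO wells and 100% = uninduced wells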
# Conditions: 4 h; series mostly up to 150 µM; inhibition: at the top concentration
row,SMILES,inhibition
1,Cc1cccc(OCCCSc2nc3ccc(C)cc3[nH]2)c1,8.72%
2,C=C(C)Cn1c(CCn2c3ccccc3c3ccccc32)n[nH]c1=S,-5.59%
3,N#C/C(=C\c1c(Cl)cccc1Cl)c1nc2ccccc2[nH]1,0.17%
4,COCc1cc(C)nc(N2CCc3ccccc32)c1C#N,-15%
5,CCOc1ccc2nc(COC(=O)c3ccco3)c(C(C)=O)[n+]([O-])c2c1,5.1%
6,COc1ccc2cc(C)c3nnc(SCC(=O)Nc4nc(-c5ccccc5)cs4)n3c2c1,-5.19%
7,Cc1ccc(C[n+]2cc(-c3ccc(Cl)cc3)n3c2CCC3)cc1,0.58%
8,Cc1ccc(NC(=O)CCN2CCc3ccccc3C2)cc1,8.78%
9,CCOC(=S)SCC(=O)Nc1nc(-c2ccccc2)cs1,-12.2%
10,COc1ccc(-c2csc(NC(=O)C3CCCO3)n2)cc1 (stereo not given),-2.8%
11,CN(C)CC(=O)Nc1nc(-c2ccccc2)cs1,2.72%
12,CCCCCOC(=O)C1=C(C)Nc2nnnn2C1c1ccc(OC)c(OC)c1OC (stereo not given),-12.6%
13,Cc1ccc(Nc2nc(CSc3nnc(-c4ccc(F)cc4)n3C)cs2)cc1,12.9%
14,CSc1cccc(NC(=O)COc2cccc3ccccc23)c1,26.1%
15,COc1ccc(OC)c(NC(=S)NCCCN2CCOCC2)c1,-26.3%
16,COc1ccccc1NC(=S)NNC(=O)c1c(Cl)c(C)nn1C,-16.2%
17,C=CCN(CC=C)Cc1c[nH]c2ccccc12,-6.22%
18,Cc1cc(C)[n+](C2C3CC4CC(C3)CC2C4)o1 (stereo not given),-3.92%
19,Cc1cccc(-n2c(N)cc(=O)[nH]c2=S)c1C,35.5%
20,CCOC(=O)c1c(N)ssc1=S,-4.32%

row,SMILES,inhibition
1,CCOC(=O)c1ccc2c(c1)C(=O)N(C1CCCCC1)C2=O,-0.64%
2,O=C1c2ccccc2NC(c2ccc(-c3cccc(Cl)c3)o2)N1O (stereo not given),39.3%
3,COc1cccc(C2Nc3ccccc3C(=O)N2O)c1O (stereo not given),20.4%
4,O=C(OCCN1C(=O)c2ccccc2C1=O)c1ccc(S(=O)(=O)N2CCCCCC2)cc1,-5.15%
5,Cc1ccc([N+](=O)[O-])cc1NC(=O)CN(C(=O)c1ccc(Cl)cc1)C1CCCCC1,3.93%
6,Cc1cc(NC(=O)c2ccccc2-c2ccccc2)ccc1Br,3.71%
7,CN1c2ccccc2C(=O)NC1c1ccc([N+](=O)[O-])s1 (stereo not given),-1.37%
8,CCN(CC)Cc1c[nH]c2c(C(=O)OC)cccc12,-10.6%
9,O=C(C1CCN(C2CC(=O)N(Cc3ccccc3)C2=O)CC1)N1CCCCCC1 (stereo not given),-1.1%
10,N#Cc1c(N)n[nH]c1-c1cc2c([nH]1)CCCC2,4.52%
11,O=C(NCc1ccco1)c1c2c(nc3ccccc13)CCC2,-6.14%
12,Cc1[nH]c2ccccc2c1C(=O)CN1CCSCC1,-4.49%
13,c1ccc(C2CNCc3c2ccc2ccccc32)cc1 (stereo not given),12.6%
14,CCOc1ccc(CSC(CC(=O)O)C(=O)O)cc1 (stereo not given),0.82%
15,O=C(CCN1C(=O)c2ccccc2S1(=O)=O)Nc1ccc2c(c1)OCCO2,1.94%
16,CCOC(=O)c1cc2ccc(OC)c(OC)c2c(=O)s1,-12.9%
17,COc1cccc(NC(=O)CNC(=O)c2cccs2)c1,-4.85%
18,Cc1ccccc1Cn1nc(C)c(NC(=O)c2noc3c2CCc2ccccc2-3)c1C,-13.4%
19,O=C1C(c2ccc(F)cc2)N(Cc2ccc3c(c2)OCO3)C(=O)CN1C1CCCCCC1 (stereo not given),-19.2%
20,COc1ccc(NC2=NC3(CCCCC3)N=C(N)N2)cc1,-11.8%

row,SMILES,inhibition
1,CCOC(=O)c1c(C)[nH]c(C)c1C(=O)CSc1ncccn1,-9.71%
2,Cc1cccn2cc(CSc3nnc(Nc4ccc(C(C)C)cc4)s3)nc12,-0.41%
3,CC1CCN(C(=O)c2ccc3c(c2NCCO)C(=O)c2ccccc2C3=O)CC1,4.02%
4,CSc1nsc(SCC(=O)Nc2ccc(C(C)=O)cc2)n1,-16.7%
5,CN(C(=O)/C=C/c1ccccc1)C1CCS(=O)(=O)C1 (stereo not given),-5.09%
6,Cc1cc(C)nc(N(C#N)C(C)C(=O)N(C)C)n1 (stereo not given),-16%
7,Cc1c(C)n(Cc2ccccc2)c2ncnc(N)c12,-0.12%
8,O=c1[nH]c(CN2CC=C(c3ccccc3)CC2)nc2cc(C(F)(F)F)ccc12,3.42%
9,COc1ccc(Nc2nc(-c3cccc([N+](=O)[O-])c3)nc3ccccc23)cc1,-16%
10,COc1ccccc1Nc1nc(NCc2ccco2)c2ccccc2n1,12.3%
11,BrC(=C\c1ccccc1)/C=N/N1CCN(c2ccccn2)CC1,-4.11%
12,C/C(CC(=O)Nc1ccc(Cl)c(C(F)(F)F)c1)=N\NC(=O)c1cccc(O)c1,8.6%
13,N=c1n(CCO)c2ccccc2n1Cc1ccc(Cl)cc1,8.73%
14,N=c1n(Cc2ccc(Cl)cc2)c2ccccc2n1CC(O)c1ccco1 (stereo not given),2.34%
15,C#CCN1C(=O)C(O)(CC(=O)c2ccc(OC)c(OC)c2)c2ccccc21 (stereo not given),-14.4%
16,CCCCCCCCOC(=O)C1=C(C)Nc2nnnn2C1c1cccs1 (stereo not given),-13%
17,COc1ccc(Oc2ccccc2/C=N/O)cc1,2.01%
18,CCNC(=S)NNC(=O)c1ccc(OC(F)F)cc1,-6.15%
19,COC(=O)c1ccc(COC(=O)c2ccccn2)cc1,0.02%
20,CC(C)NC(=O)CSc1nc(N)c(NC(=O)c2ccccc2F)c(=O)[nH]1,-13.4%
